Source: PubChem (National Center for Advancing Translational Sciences (NCATS))
The entries come from a sample that favours hits as a whole.
Cycloheximide cs = counter-screen for Shiga toxin inhibitors: cycloheximide protein synthesis inhibition. cell reporter, cycloheximide protein synthesis inhibition counterscreen. max response, %. actives 12% (n = 300,000). AID 2314; in the data active = max response mostly above about 13%, no sharp cut-off; inactive = mostly below about 14%; also: read at 38.3 µM for the half of the compounds with a filed dose; 0% is about no effect
Shiga inhibitor = Shiga toxin inhibition. Vero cells, Shiga toxin protein synthesis inhibition reporter. inhibition, % at 38.7 µM. actives 9.2% (n = 290,000). AID 2315; in the data active = inhibition mostly above about 28%, no sharp cut-off; inactive = mostly below about 43%; also: 0% is about no effect
LmPK inhibitor = blocks Leishmania mexicana pyruvate kinase activity; Q27686; purified LmPK, Kinase-Glo ATP luminescence, 1 h; AID 1721; actives 0.37% (n = 290,000); Potency, µM (doses to about 57.5 µM), without a hit: at the highest dose activity change, negative = inhibition, actives largely listed as inhibitors; also: potency is read from the fitted curve at half-maximal effect; % is scaled to controls: 0 for no effect and ±100 for the full control effect
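qHTS format; LmPK 0.1 nM; substrates PEP 0.5 mM and ADP 0.1 mM. One-hour room-temperature incubation, then coupled luciferase luminescence; 0.5 nM enzyme wells mark activation.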
TbPYK inhibitor = T. brucei pyruvate kinase inhibition | Q57TT1 | TbPYK enzyme, Kinase-Glo Plus ATP luminescence, 45 min | Potency, µM (top dose mostly 76.8 µM), inactives show top-dose activity, negative = inhibition, hits mostly inhibitors | actives 0.12% (n = 410,000) | AID 624173; also: potency is read from the fitted curve at half-maximal effect; % is scaled to controls: 0 for no effect and ±100 for the full control effect; nearly all actives have a fitted effect of over 50% in size
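Luminescence from Kinase-Glo Plus, added after a 45-minute room-temperature reaction, served as the end-point read-out. The enzyme and substrate were preincubated with compound before ADP (130 uM final) initiated turnover. Concentration-effect curves came from normalized qHTS data.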
Giardia FBPA inh = inhibitors of Giardia lamblia fructose-1,6-bisphosphate aldolase. A8B2U2. purified Giardia FBPA. Potency, µM (series often up to 59.6 µM), for inactives: at the highest dose activity, negative = inhibition, usual class: inhibitors. actives 0.71% (n = 290,000); also: potency is read from the fitted curve at half-maximal effect; % is scaled to controls: 0 for no effect and ±100 for the full control effect; nearly all actives have a fitted effect of over 55% in size
Target sequence (A8B2U2 whole entry, looked up): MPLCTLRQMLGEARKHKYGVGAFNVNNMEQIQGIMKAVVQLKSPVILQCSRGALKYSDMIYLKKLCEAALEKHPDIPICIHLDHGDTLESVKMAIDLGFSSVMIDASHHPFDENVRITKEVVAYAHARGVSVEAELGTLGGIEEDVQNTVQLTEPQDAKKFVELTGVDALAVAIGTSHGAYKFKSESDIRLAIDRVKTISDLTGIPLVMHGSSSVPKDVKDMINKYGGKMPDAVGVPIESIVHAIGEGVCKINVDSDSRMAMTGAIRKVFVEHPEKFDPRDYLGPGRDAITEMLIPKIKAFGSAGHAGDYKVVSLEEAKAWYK
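Giardia FBPA (40 nM reagent) was preincubated 10 min at RT with compound (up to 57.5 uM final), then substrate plus GAPDH/TPI/NAD/arsenate coupling system with diaphorase/resazurin was added; resorufin fluorescence (525/598 nm) was read after 20 min.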
Sm TGR block = blocks Schistosoma mansoni thioredoxin glutathione reductase | actives 3% (n = 360,000) | Potency, µM (series often up to 114 µM), for the others: top-dose activity change, negative = inhibition, actives largely listed as inhibitors | AID 485364 | purified TGR, DTNB reduction, TNB absorbance 405 nm; also: potency is read from the fitted curve at half-maximal effect; % is scaled to controls: 0 for no effect and ±100 for the full control effect; nearly all actives have a fitted effect of over 60% in size
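TGR 20 nM + NADPH 100 uM (dispensed conc.), cpd preinc 15 min RT; start with NADPH (500 uM addition) then DTNB (15 mM addition). Kinetic TNB absorbance, 405 nm filter. Four-parameter Hill fit across titration.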
* marks the source's active call; other numbers are inactive results; ? = inconclusive; / = not tested or not shown; [ ] = remark or other dose. Unless noted, calls follow the shape of the dose curve; as a rule, active = well fitted curve in the direction sought with a large enough effect; inconclusive = small, poorly fitted or top-dose-only effect, or another doubt; inactive = no such curve, though single readings can be large; an effect the other way counts as inactive or inconclusive.

SMILES	Cycloheximide cs	Shiga inhibitor	LmPK inhibitor	TbPYK inhibitor	Giardia FBPA inh	Sm TGR block
CCCCc1ccc(NC(=O)CSc2nnc3[nH]c(=O)cc(C)n23)cc1	/	/	/	-6%	/	13%
Cn1c(CSc2nc3ccccc3s2)n[nH]c1=S	15*	18	-6%	?	8%	6%
O=C(CCC(=O)N1CCN(c2ccc(F)cc2)CC1)c1ccccc1	33*	15	4%	2%	-8%	-10%
O=S(=O)(NCCc1nnc2ccc(SCc3cccc(Cl)c3)nn12)c1ccccc1	/	/	/	0%	/	5%
C/C(CCc1ccccc1)=N\NC(=O)c1ccccc1	30*	90*	0%	1%	-3%	1%
COc1cccc(OC)c1C(=O)NC1C(=O)N2C1SC(C)(C)C2C(=O)O (centres undefined)	/	/	/	1%	-6%	/
Oc1c(Cl)cc(Cl)cc1/C=C/c1ccc2cccc(O)c2n1	7	31	1%	-2%	-21%	-10%
COc1cc(CNc2ccccc2SC)ccc1O	25	70*	0%	-26%	-25%	2.2µM*
C#CCn1c(C2CC(=O)N(c3ccc(OC)cc3)C2)nc2ccccc21 (centres undefined)	/	/	/	4%	/	-4%
COc1ccc(-n2c(C)cc(C(=O)CN3C(=O)c4ccccc4C3=O)c2C)cc1	20*	40	4%	4%	-6%	5%
CSc1nnc([C@H](Cc2c[nH]c3ccccc23)NC(=O)OC(C)(C)C)o1	26*	65*	1%	-16%	-1%	-10%
CC(=O)c1ccc(N2CCN(c3ncnc4c3nc3n4CCCC3)CC2)cc1	/	/	/	-4%	/	3%
O=C(NCCc1ccc(Cl)cc1)C(=O)NCC(c1ccco1)S(=O)(=O)c1ccccc1 (centres undefined)	/	/	/	2%	/	?
Cc1ccccc1C(c1c(C)n(C)n(-c2ccccc2)c1=O)c1c(C)n(C)n(-c2ccccc2)c1=O	/	/	/	1%	/	7%
CCOC(=O)c1c(S(=O)(=O)NCC(=O)Nc2cccc(SC)c2)c(C)n(C)c1C	/	/	/	-7%	/	1%
CC(C)C(=O)NC(=S)N1CCc2ccccc21	-2	9	3%	-12%	-20%	-25%
O=C(NNC(=S)Nc1ccc(Br)cc1)c1cccnc1	18*	37	4%	-24%	16%	6%
NC(=O)c1ccccc1NC(=O)/C=C/C(=O)O	35*	53*	-5%	1%	4%	3%
Cc1cccc(CCN=c2c([N+](=O)[O-])nn(-c3ccccc3)n2O)c1	12	12	1%[11.5 µM]	-4%	-10%	2%
CCN(CC)S(=O)(=O)c1cc(NC(=O)c2n[nH]c(=O)c3ccccc23)ccc1C	21*	37	3%	-2%	-13%	0%
CCOc1ccc2ccccc2c1/C=N/NC(=O)c1cc(C)[nH]n1	-3	-5	-3%	0%	-12%	-5%
CCOc1cc(/C=N/NC(=O)COc2ccccc2C)ccc1OC(=O)c1cccs1	-1	-5	1%	0%	-1%	2%
CCOC(=O)c1ccc(NC(=O)c2nn(C)c3c2COc2ccccc2-3)cc1	/	/	/	-3%	/	7%
O=C(NN=C1CCCC1)c1ccc(O)cc1O	38*	124*	-9%	-1%	/	-19%
CC(C)NC(=O)CCCc1ccccc1	27*	58*	5%	1%	7%	-25%
SMILES	Cycloheximide cs	Shiga inhibitor	LmPK inhibitor	TbPYK inhibitor	Giardia FBPA inh	Sm TGR block
N/C(=N\c1nc2ccccc2o1)NC(=O)c1ccccc1Br	33*	80*	-3%	-8%	2%	14%
O=C(Nc1cccc(S(=O)(=O)NC2=NCCC2)c1)c1c(F)cccc1Cl	/	/	/	3%	/	-1%
CC(C)(C)NS(=O)(=O)c1ccc(C(=O)Nc2ccc3c(c2)OCO3)cc1	21*	77*	7%	8%	-7%	-9%
O=C(CSc1ccc(-c2ccco2)nn1)N1CCCC1	14	10	-13%	-20%	-14%	18µM*
COc1ccc(O[C@H]2C=C[C@@H](c3ccccc3)O[C@H]2CO/N=C(/C)CCC(=O)OC[C@@H]2O[C@H](C#Cc3ccccc3)C=C[C@@H]2Oc2ccc(C)cc2)cc1	/	/	/	/	0%[12.9 µM]	/
Cc1nc(C(F)(F)F)ccc1C(=O)N1CCCC(C)(C(=O)O)C1 (centres undefined)	/	/	/	1%	/	/
